Results taken from the supplement of paper PMC11732987, “Enantioselective OTUD7B fragment discovery through chemoproteomics screening and high-throughput optimisation” (Communications Chemistry, 2025).

Key:
Assay in all cases: log2 ratio of Biotin-Ahx-Ub-VS probe labelling (fragment/DMSO); higher = less target engagement (more negative = stronger competition), active = hit call of the paper (q ≤ 0.05, log2 ratio ≤ -1)
Settings in all cases: compound concentration: 200 uM; treatment time: 3 h
[1] = target: T1, USP42 (UniProt Q9H9J4)
T1 sequence (whole entry): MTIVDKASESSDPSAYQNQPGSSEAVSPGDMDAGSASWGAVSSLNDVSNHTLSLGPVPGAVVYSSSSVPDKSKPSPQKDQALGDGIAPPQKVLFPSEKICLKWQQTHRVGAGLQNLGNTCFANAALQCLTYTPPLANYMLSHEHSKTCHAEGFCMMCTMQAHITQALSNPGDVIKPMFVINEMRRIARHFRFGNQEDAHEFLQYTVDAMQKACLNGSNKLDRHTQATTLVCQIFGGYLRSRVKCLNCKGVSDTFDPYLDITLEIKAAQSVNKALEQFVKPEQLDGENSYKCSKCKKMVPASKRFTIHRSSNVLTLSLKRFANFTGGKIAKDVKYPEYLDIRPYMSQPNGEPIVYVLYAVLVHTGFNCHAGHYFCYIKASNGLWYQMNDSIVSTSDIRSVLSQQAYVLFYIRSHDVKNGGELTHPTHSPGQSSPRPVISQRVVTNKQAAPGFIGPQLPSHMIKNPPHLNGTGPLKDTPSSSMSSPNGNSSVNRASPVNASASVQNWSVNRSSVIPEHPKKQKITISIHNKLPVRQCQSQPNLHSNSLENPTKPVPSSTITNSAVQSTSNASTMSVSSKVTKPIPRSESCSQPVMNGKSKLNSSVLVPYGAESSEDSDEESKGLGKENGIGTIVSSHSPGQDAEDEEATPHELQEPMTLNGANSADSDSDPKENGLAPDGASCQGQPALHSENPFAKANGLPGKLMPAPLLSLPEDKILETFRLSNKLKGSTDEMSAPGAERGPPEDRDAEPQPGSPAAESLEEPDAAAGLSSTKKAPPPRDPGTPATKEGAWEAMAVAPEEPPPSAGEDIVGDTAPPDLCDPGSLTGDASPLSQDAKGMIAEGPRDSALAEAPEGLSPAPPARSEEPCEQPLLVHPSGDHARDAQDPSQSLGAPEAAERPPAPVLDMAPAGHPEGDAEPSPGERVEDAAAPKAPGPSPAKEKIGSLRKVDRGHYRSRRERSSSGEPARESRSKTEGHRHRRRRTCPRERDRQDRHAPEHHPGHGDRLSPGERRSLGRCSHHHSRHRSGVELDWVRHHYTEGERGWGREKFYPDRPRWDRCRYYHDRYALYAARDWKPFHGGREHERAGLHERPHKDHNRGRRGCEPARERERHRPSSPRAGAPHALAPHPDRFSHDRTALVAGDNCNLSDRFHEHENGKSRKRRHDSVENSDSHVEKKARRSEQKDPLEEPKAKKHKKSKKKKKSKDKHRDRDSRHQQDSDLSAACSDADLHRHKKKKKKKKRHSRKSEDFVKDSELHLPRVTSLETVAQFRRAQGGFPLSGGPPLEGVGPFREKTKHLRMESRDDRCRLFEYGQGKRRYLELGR
How it was run: (§1)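 Labelled DUBs from HEK293T lysate were NeutrAvidin-enriched, digested with LysC and trypsin, and run by diaPASEF LC-MS/MS. Before that, each 495 µg sample in Tris/CHAPS/IGEPAL buffer with protease inhibitors was treated in triplicate with fragment at 200 µM or vehicle for 3 h, then with Biotin-Ahx-Ub-VS at 0.5 µM final for 1 h. Values are average log2 ratios of fragment over vehicle by unpaired t-test, based on global-median-normalised Spectronaut label-free quantities from proteins with ≥2 unique peptides.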

[2] = target: USP46 (UniProt P62068)
How it was run: as §1

[3] = target: T2, USP47 (UniProt Q96K76)
T2 sequence (whole entry): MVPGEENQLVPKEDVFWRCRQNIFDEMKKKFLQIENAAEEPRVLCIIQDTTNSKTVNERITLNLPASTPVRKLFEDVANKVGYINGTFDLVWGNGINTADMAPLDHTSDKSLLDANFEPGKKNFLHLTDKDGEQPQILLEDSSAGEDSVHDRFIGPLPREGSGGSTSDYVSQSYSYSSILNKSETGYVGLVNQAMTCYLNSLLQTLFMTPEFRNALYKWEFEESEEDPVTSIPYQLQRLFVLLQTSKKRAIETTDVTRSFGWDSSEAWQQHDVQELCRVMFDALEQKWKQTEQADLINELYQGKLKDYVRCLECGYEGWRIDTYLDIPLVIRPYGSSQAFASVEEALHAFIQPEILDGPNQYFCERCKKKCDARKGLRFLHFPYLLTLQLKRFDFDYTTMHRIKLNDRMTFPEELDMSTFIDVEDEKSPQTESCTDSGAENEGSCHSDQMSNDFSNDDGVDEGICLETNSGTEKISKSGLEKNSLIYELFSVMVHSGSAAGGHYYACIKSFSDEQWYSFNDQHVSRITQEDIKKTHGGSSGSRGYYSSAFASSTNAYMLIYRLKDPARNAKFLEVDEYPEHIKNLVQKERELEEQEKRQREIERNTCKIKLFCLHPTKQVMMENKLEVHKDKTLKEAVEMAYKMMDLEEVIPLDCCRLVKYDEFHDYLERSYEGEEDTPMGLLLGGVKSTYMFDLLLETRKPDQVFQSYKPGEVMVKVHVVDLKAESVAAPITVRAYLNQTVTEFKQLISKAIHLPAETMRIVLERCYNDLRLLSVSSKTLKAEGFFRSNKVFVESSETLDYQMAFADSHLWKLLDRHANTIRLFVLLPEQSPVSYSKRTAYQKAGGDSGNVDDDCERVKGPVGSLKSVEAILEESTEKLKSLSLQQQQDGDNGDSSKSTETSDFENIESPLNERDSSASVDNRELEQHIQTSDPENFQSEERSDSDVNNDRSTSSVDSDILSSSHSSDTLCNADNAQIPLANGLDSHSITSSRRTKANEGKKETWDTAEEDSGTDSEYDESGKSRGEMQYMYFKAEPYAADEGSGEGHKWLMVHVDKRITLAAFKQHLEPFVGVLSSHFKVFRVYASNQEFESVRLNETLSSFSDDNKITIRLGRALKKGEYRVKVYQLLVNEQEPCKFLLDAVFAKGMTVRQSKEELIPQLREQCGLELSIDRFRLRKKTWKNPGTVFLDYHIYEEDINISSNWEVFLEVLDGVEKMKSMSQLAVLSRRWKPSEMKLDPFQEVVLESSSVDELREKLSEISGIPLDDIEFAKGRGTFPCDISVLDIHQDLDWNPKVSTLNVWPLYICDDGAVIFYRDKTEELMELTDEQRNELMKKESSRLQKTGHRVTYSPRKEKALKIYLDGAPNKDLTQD
How it was run: as §1

[4] = target: T3, USP48 (UniProt Q86UV5)
T3 sequence (whole entry): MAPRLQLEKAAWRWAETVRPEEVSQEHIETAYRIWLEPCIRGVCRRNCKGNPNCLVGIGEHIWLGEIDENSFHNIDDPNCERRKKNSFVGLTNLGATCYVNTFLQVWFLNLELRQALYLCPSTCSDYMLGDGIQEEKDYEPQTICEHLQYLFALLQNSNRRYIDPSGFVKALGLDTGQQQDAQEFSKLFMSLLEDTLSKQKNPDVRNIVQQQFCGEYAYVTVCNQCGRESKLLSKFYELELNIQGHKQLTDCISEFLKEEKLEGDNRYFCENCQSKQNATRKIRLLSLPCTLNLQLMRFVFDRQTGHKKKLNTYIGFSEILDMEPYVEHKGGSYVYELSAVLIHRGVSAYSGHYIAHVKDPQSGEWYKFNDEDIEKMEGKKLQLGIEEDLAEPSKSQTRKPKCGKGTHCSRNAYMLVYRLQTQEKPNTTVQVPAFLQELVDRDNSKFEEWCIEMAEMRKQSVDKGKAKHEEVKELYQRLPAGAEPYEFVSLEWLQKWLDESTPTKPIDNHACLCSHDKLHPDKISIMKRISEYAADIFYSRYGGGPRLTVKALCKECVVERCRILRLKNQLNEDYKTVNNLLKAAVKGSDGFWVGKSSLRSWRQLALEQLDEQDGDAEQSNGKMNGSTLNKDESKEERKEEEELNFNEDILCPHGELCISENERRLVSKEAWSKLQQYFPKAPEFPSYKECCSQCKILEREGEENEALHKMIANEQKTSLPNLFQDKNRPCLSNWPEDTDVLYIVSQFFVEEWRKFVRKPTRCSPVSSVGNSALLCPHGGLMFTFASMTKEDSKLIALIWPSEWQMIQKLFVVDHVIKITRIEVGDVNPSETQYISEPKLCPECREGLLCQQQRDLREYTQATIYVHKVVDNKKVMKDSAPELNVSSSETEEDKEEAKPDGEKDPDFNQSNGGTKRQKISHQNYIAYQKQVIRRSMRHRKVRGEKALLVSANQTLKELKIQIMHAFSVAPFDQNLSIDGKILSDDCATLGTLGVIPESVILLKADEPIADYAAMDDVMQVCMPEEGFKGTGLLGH
How it was run: as §1

[5] = target: T4, USP5 (UniProt P45974)
T4 sequence (whole entry): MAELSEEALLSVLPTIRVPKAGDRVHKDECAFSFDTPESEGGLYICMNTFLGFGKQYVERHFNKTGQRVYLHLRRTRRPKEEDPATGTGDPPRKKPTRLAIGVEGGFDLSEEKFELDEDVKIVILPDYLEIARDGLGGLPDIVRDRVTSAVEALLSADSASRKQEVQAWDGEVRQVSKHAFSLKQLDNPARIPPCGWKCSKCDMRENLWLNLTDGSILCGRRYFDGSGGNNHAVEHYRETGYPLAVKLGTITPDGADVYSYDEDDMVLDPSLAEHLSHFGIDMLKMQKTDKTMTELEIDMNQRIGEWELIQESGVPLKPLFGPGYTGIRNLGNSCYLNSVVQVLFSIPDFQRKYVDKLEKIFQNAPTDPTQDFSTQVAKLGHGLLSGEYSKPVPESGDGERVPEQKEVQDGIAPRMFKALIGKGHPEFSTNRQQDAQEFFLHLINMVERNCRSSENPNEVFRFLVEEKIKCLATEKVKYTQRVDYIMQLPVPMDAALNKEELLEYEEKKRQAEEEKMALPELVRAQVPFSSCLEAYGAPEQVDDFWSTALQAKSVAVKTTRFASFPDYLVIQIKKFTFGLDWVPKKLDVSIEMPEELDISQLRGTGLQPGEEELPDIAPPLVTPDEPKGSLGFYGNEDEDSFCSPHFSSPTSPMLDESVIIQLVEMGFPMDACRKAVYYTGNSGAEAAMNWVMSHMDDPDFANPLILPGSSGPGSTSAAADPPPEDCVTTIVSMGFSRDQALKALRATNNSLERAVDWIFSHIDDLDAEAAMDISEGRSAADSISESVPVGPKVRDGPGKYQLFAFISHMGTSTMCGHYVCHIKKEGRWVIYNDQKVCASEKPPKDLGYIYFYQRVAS
How it was run: as §1

[6] = target: USP54 (UniProt Q70EL1)
How it was run: as §1

[7] = target: USP7 (UniProt Q93009)
How it was run: as §1

[8] = target: T5, USP8 (UniProt P40818)
T5 sequence (whole entry): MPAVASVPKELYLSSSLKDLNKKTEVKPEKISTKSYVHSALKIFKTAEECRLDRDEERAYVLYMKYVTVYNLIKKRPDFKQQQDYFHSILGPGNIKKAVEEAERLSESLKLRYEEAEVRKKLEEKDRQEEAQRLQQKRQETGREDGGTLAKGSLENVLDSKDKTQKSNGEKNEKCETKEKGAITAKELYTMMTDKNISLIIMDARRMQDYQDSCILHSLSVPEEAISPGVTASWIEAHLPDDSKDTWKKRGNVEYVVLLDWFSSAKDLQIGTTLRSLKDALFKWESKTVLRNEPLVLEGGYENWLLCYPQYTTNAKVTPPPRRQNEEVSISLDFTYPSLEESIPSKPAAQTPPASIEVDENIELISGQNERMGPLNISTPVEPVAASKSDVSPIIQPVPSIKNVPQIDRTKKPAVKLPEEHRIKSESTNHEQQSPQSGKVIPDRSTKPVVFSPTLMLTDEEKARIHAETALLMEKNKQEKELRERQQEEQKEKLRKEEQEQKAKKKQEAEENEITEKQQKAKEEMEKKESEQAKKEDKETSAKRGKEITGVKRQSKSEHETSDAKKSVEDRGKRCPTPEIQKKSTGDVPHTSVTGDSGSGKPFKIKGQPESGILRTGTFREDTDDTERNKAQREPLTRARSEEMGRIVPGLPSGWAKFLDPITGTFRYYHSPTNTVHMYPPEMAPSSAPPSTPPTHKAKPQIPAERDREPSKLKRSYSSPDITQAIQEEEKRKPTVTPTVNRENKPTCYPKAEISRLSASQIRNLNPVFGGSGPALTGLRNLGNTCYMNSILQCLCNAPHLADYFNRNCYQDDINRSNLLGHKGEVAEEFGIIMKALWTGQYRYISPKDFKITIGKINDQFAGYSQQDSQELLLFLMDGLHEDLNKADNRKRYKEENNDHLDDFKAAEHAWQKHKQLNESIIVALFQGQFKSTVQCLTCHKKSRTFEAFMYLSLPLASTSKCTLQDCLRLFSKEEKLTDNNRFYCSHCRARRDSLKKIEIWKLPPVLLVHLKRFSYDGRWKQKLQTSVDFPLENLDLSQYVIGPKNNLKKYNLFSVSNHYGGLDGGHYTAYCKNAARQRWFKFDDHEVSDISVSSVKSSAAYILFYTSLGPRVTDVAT
How it was run: as §1

[9] = target: USP9X (UniProt Q93008)
How it was run: as §1

[10] = target: UniProt O00487
How it was run: as §1

Measured: log2 ratio of Biotin-Ahx-Ub-VS probe labelling

Sequence of UniProt O00487 (O00487 whole entry): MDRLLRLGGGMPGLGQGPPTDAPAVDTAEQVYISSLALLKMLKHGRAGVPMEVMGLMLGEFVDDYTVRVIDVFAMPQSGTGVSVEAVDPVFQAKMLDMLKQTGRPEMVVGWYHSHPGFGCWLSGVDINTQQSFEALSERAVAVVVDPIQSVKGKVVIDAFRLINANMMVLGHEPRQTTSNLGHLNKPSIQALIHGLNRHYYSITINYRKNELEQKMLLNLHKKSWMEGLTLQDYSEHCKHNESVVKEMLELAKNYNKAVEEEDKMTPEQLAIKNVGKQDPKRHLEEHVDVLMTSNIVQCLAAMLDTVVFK
Sequence of USP46 (P62068 whole entry): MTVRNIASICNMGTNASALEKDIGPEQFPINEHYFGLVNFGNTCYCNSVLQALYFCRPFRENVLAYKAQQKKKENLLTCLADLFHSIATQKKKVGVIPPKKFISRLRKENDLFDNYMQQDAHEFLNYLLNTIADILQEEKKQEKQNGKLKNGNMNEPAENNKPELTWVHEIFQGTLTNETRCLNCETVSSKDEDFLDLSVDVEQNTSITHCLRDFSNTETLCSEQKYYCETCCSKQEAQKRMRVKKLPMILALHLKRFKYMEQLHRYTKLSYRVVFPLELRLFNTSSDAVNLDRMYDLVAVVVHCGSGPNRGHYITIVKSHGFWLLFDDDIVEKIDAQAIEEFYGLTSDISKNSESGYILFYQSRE
Sequence of USP9X (Q93008 whole entry): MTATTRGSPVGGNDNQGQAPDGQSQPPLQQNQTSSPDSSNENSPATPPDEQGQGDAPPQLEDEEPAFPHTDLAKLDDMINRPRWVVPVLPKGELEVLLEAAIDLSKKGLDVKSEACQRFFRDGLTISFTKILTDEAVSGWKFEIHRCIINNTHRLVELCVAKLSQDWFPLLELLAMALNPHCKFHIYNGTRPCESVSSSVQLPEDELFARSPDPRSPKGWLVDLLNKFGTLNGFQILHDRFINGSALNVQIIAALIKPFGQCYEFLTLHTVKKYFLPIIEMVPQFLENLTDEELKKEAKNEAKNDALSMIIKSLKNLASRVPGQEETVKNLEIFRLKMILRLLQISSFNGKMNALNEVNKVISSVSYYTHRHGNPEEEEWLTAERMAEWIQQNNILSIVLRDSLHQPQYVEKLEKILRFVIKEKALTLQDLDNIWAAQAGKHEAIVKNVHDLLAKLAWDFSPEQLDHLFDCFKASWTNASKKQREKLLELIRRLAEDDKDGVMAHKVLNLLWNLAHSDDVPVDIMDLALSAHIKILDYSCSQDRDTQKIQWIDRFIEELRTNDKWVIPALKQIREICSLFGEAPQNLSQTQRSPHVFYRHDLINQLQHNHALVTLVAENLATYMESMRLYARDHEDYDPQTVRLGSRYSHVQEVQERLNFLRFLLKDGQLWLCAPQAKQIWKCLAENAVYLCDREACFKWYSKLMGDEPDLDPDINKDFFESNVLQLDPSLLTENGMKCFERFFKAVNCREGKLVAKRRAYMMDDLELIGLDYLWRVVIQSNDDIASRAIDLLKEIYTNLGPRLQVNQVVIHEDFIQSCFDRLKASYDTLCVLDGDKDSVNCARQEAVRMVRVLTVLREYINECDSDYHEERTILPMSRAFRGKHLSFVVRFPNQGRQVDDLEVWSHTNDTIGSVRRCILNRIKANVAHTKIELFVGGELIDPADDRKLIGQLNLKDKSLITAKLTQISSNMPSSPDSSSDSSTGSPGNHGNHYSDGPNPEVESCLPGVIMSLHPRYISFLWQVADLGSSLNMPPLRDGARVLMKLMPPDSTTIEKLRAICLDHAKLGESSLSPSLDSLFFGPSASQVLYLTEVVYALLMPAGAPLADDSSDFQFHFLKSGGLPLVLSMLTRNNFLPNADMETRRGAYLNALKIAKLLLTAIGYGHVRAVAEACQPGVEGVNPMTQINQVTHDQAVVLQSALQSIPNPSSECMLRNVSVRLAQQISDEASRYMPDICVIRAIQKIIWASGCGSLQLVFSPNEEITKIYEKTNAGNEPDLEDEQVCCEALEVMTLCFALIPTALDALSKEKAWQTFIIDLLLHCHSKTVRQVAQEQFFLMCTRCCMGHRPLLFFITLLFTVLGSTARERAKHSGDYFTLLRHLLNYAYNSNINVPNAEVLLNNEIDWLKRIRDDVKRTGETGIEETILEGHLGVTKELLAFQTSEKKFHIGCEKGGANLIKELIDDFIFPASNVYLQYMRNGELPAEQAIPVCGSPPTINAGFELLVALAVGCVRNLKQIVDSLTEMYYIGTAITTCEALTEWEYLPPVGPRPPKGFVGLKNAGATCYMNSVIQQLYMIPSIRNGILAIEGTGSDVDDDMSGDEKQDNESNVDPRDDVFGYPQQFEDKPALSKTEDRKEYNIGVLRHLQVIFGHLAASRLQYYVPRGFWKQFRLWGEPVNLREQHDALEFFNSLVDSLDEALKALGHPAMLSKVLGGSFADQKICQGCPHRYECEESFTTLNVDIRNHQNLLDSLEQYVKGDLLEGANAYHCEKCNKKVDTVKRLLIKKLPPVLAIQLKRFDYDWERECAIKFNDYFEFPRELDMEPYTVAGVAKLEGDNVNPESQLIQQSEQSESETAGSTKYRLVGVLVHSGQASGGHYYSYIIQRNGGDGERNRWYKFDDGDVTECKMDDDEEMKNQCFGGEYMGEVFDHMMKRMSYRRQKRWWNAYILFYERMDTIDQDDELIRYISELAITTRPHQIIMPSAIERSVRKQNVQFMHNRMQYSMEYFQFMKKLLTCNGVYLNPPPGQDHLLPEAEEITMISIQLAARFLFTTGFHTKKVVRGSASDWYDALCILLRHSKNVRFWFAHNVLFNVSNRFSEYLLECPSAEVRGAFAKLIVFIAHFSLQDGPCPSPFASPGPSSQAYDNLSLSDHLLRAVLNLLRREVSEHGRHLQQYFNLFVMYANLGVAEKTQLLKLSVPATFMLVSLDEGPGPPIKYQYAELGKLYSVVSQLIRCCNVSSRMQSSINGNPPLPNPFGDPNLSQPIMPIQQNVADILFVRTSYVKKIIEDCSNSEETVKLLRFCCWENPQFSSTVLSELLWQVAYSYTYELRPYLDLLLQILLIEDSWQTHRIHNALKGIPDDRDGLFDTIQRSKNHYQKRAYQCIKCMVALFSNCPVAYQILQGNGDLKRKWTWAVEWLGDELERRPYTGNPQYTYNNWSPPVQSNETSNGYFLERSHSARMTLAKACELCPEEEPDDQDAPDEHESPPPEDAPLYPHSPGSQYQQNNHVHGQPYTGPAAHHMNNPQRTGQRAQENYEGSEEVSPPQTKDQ
Sequence of USP54 (Q70EL1 whole entry): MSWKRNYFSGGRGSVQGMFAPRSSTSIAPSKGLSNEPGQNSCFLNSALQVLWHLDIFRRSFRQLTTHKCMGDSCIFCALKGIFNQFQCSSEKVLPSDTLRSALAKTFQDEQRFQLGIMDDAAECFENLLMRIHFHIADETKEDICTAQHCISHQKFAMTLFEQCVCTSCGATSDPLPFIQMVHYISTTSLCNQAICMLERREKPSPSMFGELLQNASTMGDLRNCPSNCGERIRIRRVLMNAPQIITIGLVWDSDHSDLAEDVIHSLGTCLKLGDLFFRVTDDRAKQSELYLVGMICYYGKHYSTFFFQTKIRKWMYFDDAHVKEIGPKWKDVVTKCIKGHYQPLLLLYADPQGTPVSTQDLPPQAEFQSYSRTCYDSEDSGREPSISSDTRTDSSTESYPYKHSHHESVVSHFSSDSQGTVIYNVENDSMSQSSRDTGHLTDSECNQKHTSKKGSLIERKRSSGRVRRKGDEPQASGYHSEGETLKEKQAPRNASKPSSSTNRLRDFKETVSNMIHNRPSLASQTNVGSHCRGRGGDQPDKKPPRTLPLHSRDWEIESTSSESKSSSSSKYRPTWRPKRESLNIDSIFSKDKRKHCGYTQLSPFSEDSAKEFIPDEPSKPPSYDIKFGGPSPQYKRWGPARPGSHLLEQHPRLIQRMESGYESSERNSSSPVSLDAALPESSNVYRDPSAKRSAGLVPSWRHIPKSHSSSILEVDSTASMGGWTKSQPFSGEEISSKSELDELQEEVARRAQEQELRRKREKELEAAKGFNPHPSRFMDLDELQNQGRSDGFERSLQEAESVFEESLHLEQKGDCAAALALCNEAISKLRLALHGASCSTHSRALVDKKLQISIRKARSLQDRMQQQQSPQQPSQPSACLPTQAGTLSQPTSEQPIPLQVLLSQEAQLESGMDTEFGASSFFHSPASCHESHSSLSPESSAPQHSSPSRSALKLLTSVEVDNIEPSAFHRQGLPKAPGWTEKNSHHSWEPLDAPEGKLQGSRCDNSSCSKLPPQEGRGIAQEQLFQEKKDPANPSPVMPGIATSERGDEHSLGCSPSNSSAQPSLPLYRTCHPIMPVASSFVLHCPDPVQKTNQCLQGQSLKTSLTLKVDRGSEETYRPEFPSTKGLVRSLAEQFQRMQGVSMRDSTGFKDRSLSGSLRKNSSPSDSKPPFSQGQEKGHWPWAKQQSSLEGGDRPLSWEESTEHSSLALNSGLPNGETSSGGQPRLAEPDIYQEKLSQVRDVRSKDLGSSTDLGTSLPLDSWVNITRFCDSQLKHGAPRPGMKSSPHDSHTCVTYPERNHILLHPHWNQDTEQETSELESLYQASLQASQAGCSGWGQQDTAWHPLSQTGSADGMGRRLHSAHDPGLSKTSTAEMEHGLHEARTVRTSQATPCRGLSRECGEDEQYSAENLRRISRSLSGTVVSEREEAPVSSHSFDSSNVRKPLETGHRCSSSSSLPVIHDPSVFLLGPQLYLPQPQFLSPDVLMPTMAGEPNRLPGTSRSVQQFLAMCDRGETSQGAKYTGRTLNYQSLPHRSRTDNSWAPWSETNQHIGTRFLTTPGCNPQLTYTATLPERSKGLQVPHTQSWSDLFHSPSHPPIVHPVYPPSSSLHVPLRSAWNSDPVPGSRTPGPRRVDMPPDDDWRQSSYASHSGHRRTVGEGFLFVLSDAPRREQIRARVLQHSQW

CC(NC(=O)CCl)c1noc(Cc2ccccc2)n1 (stereo not given)
inactive: [1] 0.115 | [2] -0.0371 | [3] 0.0165 | [4] -0.394 | [5] -0.388 | [6] 0.507 | [7] -0.475 | [8] -0.579 | [9] -0.262 | [10] -0.231
